This is an account of results in PubChem BioAssay.

Structures are written as SMILES. Values without a mark were called inactive. For some of these results: Potency and affinity values are given separately. Calls of active or inactive are those of the source. Unless noted, the rule behind the calls is not given here.

A short description of experiment [1]: antimalarial activity against Dd2 strain (AID 2302;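 active = growth inhibition above 50% at the single 2 µM test dose, taken to imply half-maximal potency below 2 µM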;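 note: 0% = DMSO untreated growth and 100% = chloroquine plus artemisinin killed control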). The conditions noted are these: P. falciparum Dd2 in RBCs, LDH growth readout, 72 h; at 2 µM; hits give high values.
The nature of experiment [2]: HepG2 cytotoxicity, primary screen, cytotoxicity control for P. falciparum antimalarial project, cell-based, ATP luminescence (AID 2303;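 active = inhibition above 50%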;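 note: 0% = DMSO wells and 100% = digitonin-killed cells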). The conditions noted are these: HepG2 viability, 24-48 h, at 10 µM, hits give high values.
The target in experiment [3] is L-lactate dehydrogenase (Plasmodium falciparum (isolate CDC / Honduras)) (UniProt Q27743). As to the kind of experiment: PfLDH activity inhibition – cell lysate, 3D7 strain, counter-screen for P. falciparum growth inhibition project (AID 2304).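 Note: 0% = vehicle and 100% = reference inhibitor.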 The conditions noted are these: P. falciparum 3D7 crude extract, LDH APAD/NBT absorbance; at 2 µM; hits give high values. In general terms: A counterscreen serves to expose hits that act by an unwanted route or on another target.

A short description of experiment [4]: inhibition of 3D7 malaria parasite growth – strain 3D7 (AID 2306).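 Note: 0% = DMSO wells and 100% = chloroquine plus artemisinin control wells.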 The conditions noted are these: P. falciparum 3D7 erythrocytic growth, LDH absorbance, 72 h; at 2 µM; hits give high values.
Experiment [5] addresses Calcium-dependent protein kinase 1 (Plasmodium falciparum (isolate 3D7)) (UniProt P62344). As to the kind of experiment: PfCDPK1 kinase inhibitors, biochemical, TCAMS library (AID 1159585; cut-off not given, nearly all actives have IC50 up to about 0.98 µM;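 note: inhibitors leave more ATP so luminescence rises with inhibition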). To be noted: recombinant PfCDPK1, Kinase-Glo ATP depletion luminescence. Background: In Kinase-Glo more light means more ATP remaining.
The target of experiment [6] is Plasmodium falciparum protein kinase 6 (PK6, PF3D7_1337100) (UniProt Q8IDW1). Description: PfPK6 kinase inhibitors, biochemical, TCAMS library (AID 1159586). To be noted: recombinant PfPK6, Kinase-Glo ATP depletion luminescence.
The target in experiment [7] is Protein kinase 7 (PK7), Plasmodium falciparum 3D7 (PF3D7_0213400) (UniProt Q7YTF7). As to the kind of experiment: inhibition of Plasmodium PK7 catalytic activity – biochemical, TCAMS antimalarial set, Kinase-Glo luminescence (AID 1159587). The conditions noted are these: recombinant PfPK7, Kinase-Glo ATP depletion luminescence.
Experiment [8] has as its target Calcium-dependent protein kinase 4 (Plasmodium falciparum (isolate 3D7)) (UniProt Q8IBS5). As to the kind of experiment: PfCDPK4 kinase inhibitors, biochemical, TCAMS library (AID 1159588; cut-off not given, nearly all actives have IC50 up to about 0.91 µM). To be noted: recombinant PfCDPK4, Kinase-Glo ATP depletion luminescence.

One may read the inhibition as the drop in the measured response relative to a control, in per cent.

L-lactate dehydrogenase (Plasmodium falciparum (isolate CDC / Honduras)), sequence (Q27743 whole entry, looked up): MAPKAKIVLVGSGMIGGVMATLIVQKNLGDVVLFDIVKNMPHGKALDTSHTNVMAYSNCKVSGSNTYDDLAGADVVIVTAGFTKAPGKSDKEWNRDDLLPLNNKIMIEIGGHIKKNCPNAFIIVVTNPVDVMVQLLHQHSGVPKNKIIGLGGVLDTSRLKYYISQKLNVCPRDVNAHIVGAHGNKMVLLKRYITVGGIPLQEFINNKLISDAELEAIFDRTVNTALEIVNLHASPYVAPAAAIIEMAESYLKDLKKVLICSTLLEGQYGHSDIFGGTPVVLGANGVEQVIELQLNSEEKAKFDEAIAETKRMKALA
Calcium-dependent protein kinase 1 (Plasmodium falciparum (isolate 3D7)), sequence (P62344 whole entry, looked up): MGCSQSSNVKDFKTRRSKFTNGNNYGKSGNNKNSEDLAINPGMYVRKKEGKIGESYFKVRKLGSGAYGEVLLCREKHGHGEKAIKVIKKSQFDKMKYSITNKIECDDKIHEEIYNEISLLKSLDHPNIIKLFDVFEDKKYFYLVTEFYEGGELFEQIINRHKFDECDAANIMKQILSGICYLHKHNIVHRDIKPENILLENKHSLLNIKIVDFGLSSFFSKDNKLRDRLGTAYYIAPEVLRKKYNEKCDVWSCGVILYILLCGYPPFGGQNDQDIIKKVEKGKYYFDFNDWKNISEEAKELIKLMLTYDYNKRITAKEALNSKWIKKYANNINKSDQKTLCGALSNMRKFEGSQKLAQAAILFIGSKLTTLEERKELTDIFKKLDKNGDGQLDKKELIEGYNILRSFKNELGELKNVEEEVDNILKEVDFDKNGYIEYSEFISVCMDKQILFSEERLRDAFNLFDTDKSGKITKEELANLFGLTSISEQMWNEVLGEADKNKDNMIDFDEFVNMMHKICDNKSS
Calcium-dependent protein kinase 4 (Plasmodium falciparum (isolate 3D7)), sequence (Q8IBS5 whole entry, looked up): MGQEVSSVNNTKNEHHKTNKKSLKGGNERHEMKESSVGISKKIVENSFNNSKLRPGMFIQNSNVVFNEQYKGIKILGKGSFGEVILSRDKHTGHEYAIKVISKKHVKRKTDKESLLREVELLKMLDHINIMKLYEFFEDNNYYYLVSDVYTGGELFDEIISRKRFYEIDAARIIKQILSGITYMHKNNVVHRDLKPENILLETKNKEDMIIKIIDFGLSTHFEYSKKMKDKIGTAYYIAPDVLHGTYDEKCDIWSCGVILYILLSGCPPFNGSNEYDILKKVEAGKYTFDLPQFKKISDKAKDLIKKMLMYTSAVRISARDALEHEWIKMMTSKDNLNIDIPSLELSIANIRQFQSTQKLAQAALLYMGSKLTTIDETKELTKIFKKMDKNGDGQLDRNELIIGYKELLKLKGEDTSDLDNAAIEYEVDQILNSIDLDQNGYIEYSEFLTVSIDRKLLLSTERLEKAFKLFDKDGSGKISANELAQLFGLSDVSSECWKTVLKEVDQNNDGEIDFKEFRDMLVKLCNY
Protein kinase 7 (PK7), Plasmodium falciparum 3D7 (PF3D7_0213400), sequence (Q7YTF7 1-343): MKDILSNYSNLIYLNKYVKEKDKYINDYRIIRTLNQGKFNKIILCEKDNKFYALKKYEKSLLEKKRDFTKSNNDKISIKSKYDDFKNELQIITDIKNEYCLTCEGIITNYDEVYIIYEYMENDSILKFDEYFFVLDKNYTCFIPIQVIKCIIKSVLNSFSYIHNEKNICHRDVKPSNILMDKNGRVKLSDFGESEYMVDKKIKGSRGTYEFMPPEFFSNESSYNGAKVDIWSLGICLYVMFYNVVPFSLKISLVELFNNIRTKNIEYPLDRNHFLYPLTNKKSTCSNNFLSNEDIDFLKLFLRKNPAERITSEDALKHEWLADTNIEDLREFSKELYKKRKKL
Plasmodium falciparum protein kinase 6 (PK6, PF3D7_1337100), sequence (Q8IDW1 1-305): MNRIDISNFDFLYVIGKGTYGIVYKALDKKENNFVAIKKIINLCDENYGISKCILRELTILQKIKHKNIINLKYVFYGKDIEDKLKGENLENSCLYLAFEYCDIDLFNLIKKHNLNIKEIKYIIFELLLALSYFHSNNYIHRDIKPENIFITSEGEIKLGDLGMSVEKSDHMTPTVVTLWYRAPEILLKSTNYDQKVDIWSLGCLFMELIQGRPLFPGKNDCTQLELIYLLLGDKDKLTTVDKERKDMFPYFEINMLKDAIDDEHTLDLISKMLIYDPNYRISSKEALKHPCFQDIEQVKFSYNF

Consider `O=c1ccccn1CCCC1CCCCN1` (stereo not given), for which the growth inhibition was -1% in experiment [1] and 96% (active) in experiment [4]. In addition, the values for the inhibition in experiment [2] and in experiment [3] were -1% and 0%, respectively. For the same compound, the result in experiment [5], in experiment [6], in experiment [7] and in experiment [8] was inactive.
Regarding `Cn1cnc(-c2ccc3c(c2)CCN(CCC2CCC(NC(=O)/C=C/c4ccc(F)cc4)CC2)CC3)c1` (stereo not given), the growth inhibition in experiment [1] was 18%; in experiment [4] it was 90% (active). Moreover, the inhibition in experiment [2] is 26%; in experiment [3], 4%. In addition, the outcome in experiment [5], in experiment [6], in experiment [7] and in experiment [8] was inactive.
As to `CCN(CC)CCN(Cc1ccc(-c2ccc(C(F)(F)F)cc2)cc1)C(=O)Cn1c(SCc2ccc(F)c(F)c2F)nc(=O)c2c1CCC2`, the growth inhibition is 96% (active) in experiment [1] and 91% (active) in experiment [4]. In addition, the inhibition in experiment [2] is 100% (active); in experiment [3] it was -4%. Besides, the outcome in experiment [5], in experiment [6], in experiment [7] and in experiment [8] was inactive.
As to `Cc1ccccc1OCC(O)CNC1CCC(NCC(O)COc2ccccc2C)CC1` (stereo not given), the results for the growth inhibition in experiment [1] and in experiment [4] were 24% and 98% (active), respectively. In addition, the inhibition in experiment [2] was 96% (active); in experiment [3] it was 0%. For the same compound, the result in experiment [5], in experiment [6], in experiment [7] and in experiment [8] was inactive.
As to `COCCOc1cc(C)c(C2CCN(CCCCNC(=O)c3ccc(NC(=O)c4ccc(Cl)cc4)cc3)CC2)cc1C`, the growth inhibition is 30% in experiment [1] and 88% (active) in experiment [4]. Also, the figures for the inhibition in experiment [2] and in experiment [3] were 15% and -2%, respectively. Besides, the result in experiment [5], in experiment [6], in experiment [7] and in experiment [8] was inactive.
In the case of `Cc1cc(N(C)C)nc(Nc2ccc(NC(=O)c3cccc(F)c3)cc2)n1`, the growth inhibition in experiment [1] was 62% (active); in experiment [4], 100% (active). Besides, the inhibition in experiment [2] was -8%; in experiment [3], 4%. In addition, the outcome in experiment [5], in experiment [6], in experiment [7] and in experiment [8] was inactive.
On to `Cc1cccc(NC(c2cccs2)c2c(NC(=O)c3ccccc3)sc(C)c2C)n1` (stereo not given), for which the results for the growth inhibition in experiment [1] and in experiment [4] were 80% (active) and 88% (active), respectively. Besides, the figures for the inhibition in experiment [2] and in experiment [3] were -8% and 1%, respectively. Besides, the result in experiment [5], in experiment [6], in experiment [7] and in experiment [8] was inactive.
For the compound `CN1CCCC1CCNCc1ccc(-c2ccc(CNCCc3ccccc3)cn2)cc1` (stereo not given), the growth inhibition in experiment [1] was 99% (active); in experiment [4] it was 101% (active). Moreover, the inhibition in experiment [2] is 25%; in experiment [3], 2%. In addition, the result in experiment [5], in experiment [6], in experiment [7] and in experiment [8] was inactive.
`CCN1CCC(N(Cc2ccc(-c3ccc(C(F)(F)F)s3)cc2)C(=O)Cn2c(CCc3cccc(F)c3F)nc(=O)c3ccccc32)CC1`: the growth inhibition was 95% (active) in experiment [1] and 93% (active) in experiment [4]. The inhibition was 47% in experiment [2] and 7% in experiment [3]. Moreover, the outcome in experiment [5], in experiment [6], in experiment [7] and in experiment [8] was inactive.
For the compound `COc1cccc(C(=O)Nc2ccc(-c3nc4ccccc4[nH]3)cc2)c1`, the growth inhibition was 19% in experiment [1] and 95% (active) in experiment [4]. The inhibition in experiment [2] was 28%; in experiment [3] it was -3%. Moreover, the result in experiment [5], in experiment [6], in experiment [7] and in experiment [8] was inactive.
In the case of `COc1ccc(CNC(=O)Nc2cc3cc(-c4ccc(CN5CCCC5)cc4)ccc3n3c(C)nnc23)cc1`, the growth inhibition in experiment [1] is 100% (active); in experiment [4], 101% (active). Besides, the inhibition in experiment [2] is 100% (active); in experiment [3], -3%. Moreover, the result in experiment [5], in experiment [6], in experiment [7] and in experiment [8] was inactive.
As for `O=c1[nH]c2ccc3[nH]cccc3c2c1C=Nc1ccc(N2CCN(CCO)CC2)cc1`, the figures for the growth inhibition in experiment [1] and in experiment [4] were 55% (active) and 86% (active), respectively. Moreover, the figures for the inhibition in experiment [2] and in experiment [3] were 34% and -6%, respectively. The outcome in experiment [5], in experiment [6], in experiment [7] and in experiment [8] was inactive.
Turning to `COc1cc(C=NNc2cc(C)nc3ccccc23)cc(OC)c1OC`, the growth inhibition in experiment [1] is 95% (active); in experiment [4], 102% (active). The inhibition is 5% in experiment [2] and -1% in experiment [3]. Moreover, the result in experiment [5], in experiment [6], in experiment [7] and in experiment [8] was inactive.
With `CS(=O)(=O)c1cccc(-c2cnc(N)c3cc(-c4ccc(F)cc4)ccc23)c1`, the growth inhibition in experiment [1] was 33%; in experiment [4], 91% (active). In addition, the inhibition in experiment [2] was 28%; in experiment [3], 4%. In addition, the outcome in experiment [5], in experiment [6], in experiment [7] and in experiment [8] was inactive.
Take `COCCN1CCC(N(CC2(O)CCN(c3ccc(C(F)(F)F)cc3)CC2)C(=O)Cn2c(SCc3cccc(F)c3F)cc(=O)c3ccccc32)CC1`: the figures for the growth inhibition in experiment [1] and in experiment [4] were 75% (active) and 94% (active), respectively. In addition, the inhibition in experiment [2] was 29%; in experiment [3] it was 5%. For the same compound, the outcome in experiment [5], in experiment [6], in experiment [7] and in experiment [8] was inactive.
On to `CC(CCc1ccccc1)NCC(O)c1ccc2c3c(cccc13)S(=O)(=O)N2C` (stereo not given), for which the growth inhibition in experiment [1] and in experiment [4] was 99% (active) throughout. The inhibition in experiment [2] is 16%; in experiment [3] it was 3%. The outcome in experiment [5], in experiment [6], in experiment [7] and in experiment [8] was inactive.
As for `O=C(NC(c1ccc(Cl)cc1)c1ccc2cccnc2c1O)c1ccccc1` (stereo not given), the figures for the growth inhibition in experiment [1] and in experiment [4] were 80% (active) and 87% (active), respectively. The inhibition in experiment [2] was 44%; in experiment [3], -2%. For the same compound, the result in experiment [5], in experiment [6], in experiment [7] and in experiment [8] was inactive.
`NC(N)=NN=Cc1c2ccccc2c(Cl)c2ccc(Cl)cc12`: the growth inhibition in experiment [1] was 89% (active); in experiment [4], 98% (active). In addition, the inhibition is 97% (active) in experiment [2] and 8% in experiment [3]. The result in experiment [5], in experiment [6], in experiment [7] and in experiment [8] was inactive.
On to `Cc1nc(N)nc(N)c1CCCOc1ccccc1Cl`, for which the growth inhibition in experiment [1] was 5%; in experiment [4], 98% (active). Moreover, the inhibition was 40% in experiment [2] and -1% in experiment [3]. The result in experiment [5], in experiment [6], in experiment [7] and in experiment [8] was inactive.
Regarding `COc1ccc2nccc(N3CCC(CCNCc4cc5c(cn4)OCCO5)CC3)c2c1`, the growth inhibition in experiment [1] was 99% (active); in experiment [4], 100% (active). The inhibition in experiment [2] was 26%; in experiment [3], 6%. The outcome in experiment [5], in experiment [6], in experiment [7] and in experiment [8] was inactive.
